According to PubChem BioAssay AID504706 (National Center for Advancing Translational Sciences (NCATS), 2011):
About 200 (0.062%) of roughly 320,000 compounds were called active. Roughly 6% stayed inconclusive and do not appear here. Calls come from the whole dose curve; as a rule, active = well fitted activation curve with a large enough effect; inconclusive = small, poorly fitted or top-dose-only effect; inactive = no such curve, though single readings can be large or run the other way. Shown is part of a subset that was picked to be rich in actives.

Assay: qHTS assay for re-activators of p53 using a Luc reporter; note: nearly all actives have a fitted effect of over 45% in size; for activity change, positive = activation: % of control where 0% means no effect
Settings: H1299 p53-A138V BP100-luciferase reporter, luminescence, 24 h; series mostly up to 92.2 µM; activity change, positive = activation: at the top concentration
From the text: The p53 tumor suppressor plays a key role in suppression of tumorigenesis and in human carcinogenesis. It is frequently found inactivated in human cancers, mainly by point mutation. These point mutations are found in a wide variety of human cancers and a majority of them affect the DNA binding domain of the protein. The point mutations either alter native p53 conformation or abolish DNA contact. Additionally, cancer cells with p53 mutations are more resistant to chemo-radiation therapies. In order to find activators to reactivate this important protein, a cell-based screen for p53-dependent luciferase-reporter expression was developed. A p53-null H1299 lung cancer cell line was stably co-transfected with a temperature sensitive p53 mutant, p53-A138V, and a p53-responsive BP100-luciferase reporter. This cell model has previously been characterized in a gene chip profiling experiment for p53 activation. By lowering the culture temperature from 37 deg C (mutant p53 conformation) to 32 deg C (w.t. p53 conformation), a 30-60 fold increase in activation of luciferase activity is observed. At assay temperate, 37 deg C, basal reporter expression is very low and after the addition of detection reagent, a luminescent read-out is carried out. NIH Chemical Genomics Center [NCGC] NIH Molecular Libraries Probe Production Centers Network [MLPCN] MLPCN Grant: DA031088-01A1 Assay Provider (PI): Yi Sung, University of Michigan at Ann Arbor
5ul of 1000 cells per well are dispensed in all wells except column 4, into white solid-bottom TC-treated Kalypsys plates. The cells are kept in Opti-MEM and supplemented with 10% FBS and dispensed using a Multidrop (Thermo). Then using the Kalypsys pin-tool, 23nl of compounds are pinned. The compounds are starting concentration at 10mM, with 1:5 dilution, 4 points, and the control compound nocodazole is pinned in column 1 at 25mM, 1:3 dilution, in duplicate, 25mM nocodazole is pinned in column 2. Please note, all concentrations are working concentrations. 5ul of 1pM purified luciferase enzyme is dispensed using the Kalypsys dispenser in column 4. Plates are incubated for 24 hrs at 37 deg C, 5% CO2, and 95% humidity. Then 4ul of the detection reagent Amplite (ABD Bioquest) is added using the Kalypsys dispenser. Plates are incubated for 10 min at ambient room temperature and are then read on the ViewLux (Perkin Elmer) using a clear filter for a luminescent read-out.
Potency is the fitted concentration of half-maximal effect.

Activity change, positive = activation, inactive:
Oc1ccc(/C=N/Nc2ccc(C(F)(F)F)cn2)cc1O 18.2%
COc1ccc(C/C(C)=N/NC(=O)c2cc(C)oc2C)cc1 8%
O=C(Nc1cccc(S(=O)(=O)N2CCCCC2)c1)c1cncc(Br)c1 0.992%
O=C(N[C@H]1C/C=C\C(c2ccc(F)cc2)N(Cc2ccccc2)C(=O)C1)OCC1c2ccccc2-c2ccccc21 (some centres undefined) -0.803%
CCCCNC(=O)C(C)N(CCN(C)C)C(=O)CCCCCN1C(=O)NC(c2ccc(Cl)cc2)C(C(=O)OCc2ccccc2)=C1C (centres undefined) -8.52%
CC(C)n1cnc2c(NCc3ccccc3)cc(N[C@@H](CO)Cc3ccccc3)cc21 -14.8%
CC[C@]12c3[nH]c4ccc(Cl)cc4c3CCN1C(=O)[C@@H](CC(=O)NCCCOC)C[C@@H]2C(=O)N1CCN(C(=O)c2ccco2)CC1 -3.84%
CCCCNS(=O)(=O)CCNCc1ccccc1OC -5.63%
COC(=O)[C@]1(C)N[C@H](CN(C)C(=O)c2ccc(C(C)(C)C)cc2)[C@@H]2C(=O)N(C)C(=O)[C@@H]21 0.555%
O=C(/C=C/c1ccc(Cl)c([N+](=O)[O-])c1)c1ccc(O)cc1 -13.6%
CC(C)(C)OC(=O)C1=C(CO)CS[C@@H]2[C@H](NC(=O)Cc3ccccc3)C(=O)N12 7.32%
O=C1c2ccccc2[C@@H]2C[C@@H](O)[C@H](Nc3ccccc3Cl)CCN12 0.658%
Cc1cccc(NC(=O)c2ccc(S(=O)(=O)N(C)c3ccccc3)cc2)n1 7.09%
C=CC[C@@H](CC(=O)N[C@H](CO)Cc1ccccc1)C(=O)N[C@H](C)COC(=O)[C@@H](CC=C)Cc1ccc(F)cc1 3.98%
COc1cc(/C=C2\Oc3ccc(C#Cc4ccc(O)cc4)cc3C2=O)cc(OC)c1 14%
Cc1ccc(C)c(S(=O)(=O)N2CCN(c3ncnc4sccc34)CC2)c1 -8.28%
COc1cc(S(=O)(=O)N2CCN(C(=O)C3CC3)CC2)ccc1NC(C)=O -5.44%
Cc1ccc(S(=O)(=O)N2C[C@@H]3CCCC[C@@H]3[C@@H](C)[C@H]2c2cn(Cc3ccccc3)c3ccc(F)cc23)cc1 10%
COc1ccc(-c2nn(-c3ccccc3)cc2/C=N/Nc2ccccn2)cc1OC 0.301%
CCN(C(=O)CSc1nnnn1-c1ccc(OC)cc1)C1CCS(=O)(=O)C1 (centres undefined) -2.62%
COC(=O)c1ccc(CNC(=O)c2ccc(S(=O)(=O)N3CCCCCC3)cc2)cc1 -2%
COc1ccc(/C=C/C(=O)OCC(=O)NC2CCCCCC2)cc1OC -1.46%
Cc1onc(-c2ccccc2)c1C(=O)N1CCN(S(=O)(=O)c2ccccc2C(F)(F)F)CC1 14.4%
Cc1ccc(NC(=O)c2cc(-c3ccccc3O)n[nH]2)cc1C -0.764%
CC[C@]12c3[nH]c4ccc(Cl)cc4c3CCN1C(=O)[C@@H](CC(=O)NCCCOC)C[C@@H]2C(=O)N1CCN(C(=O)C2CC2)CC1 1.51%
COc1ccccc1C(=O)Nc1ccc(C)c(S(=O)(=O)N2CCCCC2)c1 -8.11%
COc1cccc(CNC(C)C(=O)Nc2ccc(S(=O)(=O)N3CCCC3)cc2)c1 (centres undefined) -4.27%
COc1cc(OC)c(C(=O)NNC(=O)c2ccccc2-n2cccc2)cc1OC -0.521%
C=CCC[C@H](Cc1ccc(F)cc1)C(=O)OC[C@@H](Cc1c[nH]c2ccccc12)NC(=O)[C@H](CC=C)CC(=O)N[C@H](CO)Cc1ccccc1 -2.92%
O=C(N/N=C/c1ccc(Cl)c(Cl)c1)c1ccc2nc[nH]c2c1 13.3%
COc1ccc(-c2noc(CCC(=O)N3CCN(c4cccc(C)c4)CC3)n2)cc1 -6.14%
CC1Sc2ccc(C(=O)NCc3ccccc3Cl)cc2NC1=O (centres undefined) 0.128%
CC(=O)Nc1ccc(C(=O)/C=C/c2ccc[nH]2)cc1 9.7%
CC1(C)CC[C@@]2(C(=O)O)C(C1)C1=CCC3[C@@]4(C)CC[C@H](O)C(C)(C)C4CC[C@@]3(C)[C@]1(C)C[C@H]2O (some centres undefined) -3.51%
Cc1cc(C(C)(C)C)n2nc(C)c(-c3ccccc3)c2n1 1.98%
CC(C)c1cc(C(=O)N/N=C/C(Br)=C/c2ccccc2)n[nH]1 -18.6%
O=C(CCc1ccc(S(=O)(=O)N2CCOCC2)cc1)OCC(=O)c1ccc(Br)cc1 -1.37%
COc1ccc(C(=O)COC(=O)CN2C(=O)C3CC=CCC3C2=O)c(OC)c1 (centres undefined) -10.4%
O=C(COc1ccc(F)cc1Br)NCC1COc2ccccc2O1 (centres undefined) -3.91%
C#CCOCCOCCOCCNc1nc(N2CCN(C(=O)[C@H](CCCN=C(N)N)n3cc(C(N)[C@@H](C)CC)nn3)CC2)nc(N2CCN(C(=O)[C@H](CO)n3cc([C@@H](N)C(C)C)nn3)CC2)n1 (some centres undefined) 0.362%
Cc1ccc2c(c1)NC(=O)[C@@]1(C)[C@@H](c3ccccc3)[C@H]3COc4ccc(Cl)cc4[C@@H]3N1C2=O 0.966%
C=CCC[C@H](Cc1ccc(F)cc1)C(=O)OC[C@@H](NC(=O)[C@@H](CC=C)CC(=O)N[C@H](CO)Cc1ccccc1)C(C)(C)C -0.891%
CC[C@]12c3[nH]c4ccc(OC)cc4c3CCN1C(=O)C(CC(=O)NCCN1CCOCC1)C[C@@H]2C(=O)N1CCN(C(=O)C2CC2)CC1 (some centres undefined) 2.11%
O=C(Nc1cccnc1Cl)c1cc(-c2ccccc2O)on1 23.1%
CC(=O)C[C@H](O)CC(=O)[C@@H]1OC(=O)[C@@H](C)C/C=C\Cc2ccccc21 -0.871%
Cc1ccc(NS(=O)(=O)c2ccc(C(C)C)cc2)cc1S(=O)(=O)N1CCOCC1 -4.53%
Cc1cc(C(=O)N/N=C/c2ccc(N3CCOCC3)cc2)c(C)o1 1.2%
C[C@@H]1CN([C@@H](C)CO)C(=O)c2cccc(NS(=O)(=O)c3ccc(F)cc3)c2O[C@H]1CN(C)C(=O)NC1CCCCC1 -3.42%
CC(=O)Nc1ccc(NC(=S)NC(=O)/C=C/c2ccccc2)cc1 1.32%
CC[C@@H]1CCCCc2ccccc2[C@@H](C(=O)C[C@H](O)CC(C)=O)OC1=O -0.71%
COc1ccc(C(C(O)C(=O)c2c[nH]c3ccccc23)N2CCN(c3ccccc3)CC2)cc1 (centres undefined) -0.0809%
CC(C)(C)OC(=O)C[C@H]1C/C=C\C[C@@H](CC(=O)N[C@H](CO)Cc2ccccc2)C(=O)NC[C@@H](c2ccccc2)OC1=O 2.82%
COc1ccc(C(=O)Nc2cc(S(=O)(=O)N3CCCC3)ccc2Cl)cc1 -1.71%
Cc1noc(C)c1NC(=O)Nc1ccc2c(c1)C(=O)N([C@H](C)CO)C[C@H](C)[C@@H](CN(C)C(=O)Nc1ccc(C(F)(F)F)cc1)O2 5.39%
Cc1noc(C)c1S(=O)(=O)N(C)C[C@H]1Oc2c(NC(=O)Nc3ccc4c(c3)OCO4)cccc2C(=O)N([C@H](C)CO)C[C@@H]1C -4.87%
CCOC(=O)C1CCCN(C(=O)CSc2nnc3nc(C)cc(C)n23)C1 (centres undefined) 2.38%
CC[C@]12c3[nH]c4cc(CCC(=O)N(C)C)ccc4c3CCN1C(=O)[C@@H](CC(=O)NCc1ccco1)C[C@@H]2C(=O)N1CCN(C(=O)c2ccco2)CC1 -0.895%
O=C1CCC/C=C/C[C@@H](CC(=O)N(CCO)Cc2ccccc2)C(=O)NC[C@H](c2ccccc2)O1 0.64%
CSc1ccc(/C=N\NC(=O)CC(=O)NC(C)C)cc1 1.21%
CC[C@]1(C(=O)OC)[C@H]2C(=O)N(C)C(=O)[C@H]2[C@H]2CN(C)C(=NCc3ccccc3)N21 -0.397%
CN(C)C(=O)CCc1ccc2c3c([nH]c2c1)[C@]1(C)[C@@H](C(=O)N2CCOCC2)C[C@H](CC(=O)NCCc2ccccn2)C(=O)N1CC3 21.2%
CC(=NNC(=O)c1ccc2nc[nH]c2c1)c1ccc(Br)cc1 5.89%
Cc1nn(-c2ccccc2)c(C)c1/C=C/C(=O)OC(C)C(N)=O (centres undefined) 8.78%
COc1ccc2[nH]cc(/C=C(/C#N)S(=O)(=O)c3ccccc3)c2c1 -3.33%
CC(=O)Nc1ccc(S(=O)(=O)Nc2ccc(N3CCCCC3)cc2)cc1 7.31%
CC(=O)c1ccc(NC(=O)CSc2nc3ccccc3c(=O)n2CCCN2CCOCC2)cc1 -10.6%
O=C1OC[C@@H]2CCCN2C(=O)[C@H](CC(=O)N(CCO)Cc2ccccc2)C/C=C\CC[C@@H]1Cc1ccc(F)cc1 5.47%
CN(C(=O)c1cccc(NC(=O)Cc2ccc([N+](=O)[O-])cc2)c1)C1CCC1 -5.23%
Cc1cc(NC(=O)CSCC(=O)NC(C)c2ccccc2)no1 (centres undefined) -1.81%
O=C1NC(Cc2ccc(O)cc2)c2nc3ccc(Cl)cc3c(=O)n2-c2ccccc21 (centres undefined) 3.93%
O=C(NCCc1ccccc1)c1ccc2c(c1)N(Cc1ccccc1)CCS2 8.11%
O=C(O)/C=C/c1ccc2c(c1)OCCO2 1.53%
O=C(NOCc1ccccc1)c1cccc([N+](=O)[O-])c1 24.5%
CCN(CC(=O)NCc1ccc(F)cc1)S(=O)(=O)c1ccc(Cl)s1 -4.07%
COc1ccc2[nH]c3c(c2c1)CCN1C(=O)C(CC(=O)NCc2cccc(C(F)(F)F)c2)C[C@H](C(=O)N2CCOCC2)[C@@]31C (some centres undefined) -2.15%
O=C(Nc1ccc(N2CCOCC2)cc1)c1cccc(S(=O)(=O)N2CCOCC2)c1 -1.76%

Potency, active:
Cn1c(-c2ccc(C(F)(F)F)cc2)cc2onc(-c3ccccc3)c2c1=O 22.4 µM
Cc1ccc(C(=O)COC(=O)c2cccc(N3C(=O)c4c(C)nc5ccccc5c4C3=O)c2)cc1C 35.5 µM
CC(=O)Nc1ccc(/C=C/C(=O)c2ccccc2)cc1 15.8 µM
Cc1cc(N)n2nc(-c3ccc(C(C)(C)C)cc3)cc2n1 11.2 µM
Cc1nn(-c2ccccc2)c(Cl)c1/C=C/C(=O)c1ccc(O)cc1 22.4 µM
Cc1cc(C(=O)N/N=C\C(Br)=C\c2ccccc2)c(C)o1 31.6 µM
Cc1cccc(-c2noc(-c3ccc(F)cc3)n2)c1 31.6 µM
Oc1ccccc1-c1cc(-c2ccc(Cl)cc2)n[nH]1 2.82 µM
